# Screening data (PubChem)
# Sampled rows, rich in hits. Any-hit rate of the full collection: about 3.6%.
# mHTT-CaM PPI inh: mHTT-calmodulin interaction abrogation. P42858. AlphaScreen His-mHTT/GST-CaM binding, luminescence. inhibition, % at 15 µM. 190,000 compounds, 3.6% hits
# Pf apPOL block: Pf-apPOL DNA polymerase inhibition. inhibition, % at 10 µM. Recombinant Pf-apPOL, molecular beacon fluorescence, 1.5 h. 210,000 compounds, 0.25% hits
# Numbers stand for hits; n = inactive; x = not tested or not shown. No stated cut-off is given here; in the data, active means inhibition above about 50%; inactive means the rest.
SMILES,mHTT-CaM PPI inh,Pf apPOL block
Cc1ccc(-n2c(C)ccc2C)c([N+](=O)[O-])c1,67,n
Cc1ccsc1/C=N\N=C(/N)c1nonc1N,n,x
COc1cccc(C(=O)Nc2c3c(nn2-c2cccc(C)c2)CSC3)c1,53,n
CCCCN(C)C(=O)CC1Sc2ncccc2N(CCC)C1=O (configuration not stated),n,n
COc1ccc(NC(=O)C2CC(=O)N(c3ccccc3)C2)cc1 (configuration not stated),n,n
CCc1ccc(C(O)CN2CCN(c3ccccc3OC)CC2)cc1 (configuration not stated),n,n
CC1(C)CC(=O)C2=C(C1)OC(N)=C(C#N)C2c1cn(-c2ccccc2)nc1-c1ccccc1 (configuration not stated),76.5,n
C=C1C2CC2C2(C)Cc3occ(C)c3C(O)C12 (configuration not stated),x,n
Cc1cc(-c2nnc(NC(=O)c3cnccn3)o2)c(C)o1,n,n
CCCCOc1ccc(C/C(N)=N/n2cnnc2)cc1,n,n
O=[N+]([O-])c1ccc(-c2csc(N3CCCC3)n2)cc1,n,n
Cc1cccc(-c2csc3c(=O)[nH]c(N4CCN(C5CCCCC5)CC4)nc23)c1,n,n
COc1nn(C)cc1C(=O)Nc1nnc(C2CC(=O)N(c3ccccc3)C2)o1 (configuration not stated),53.6,n
COc1ccc(Br)cc1CNC(=O)CCCN1C(=O)CCn2nc(C)cc21,n,n
CCNC(=O)c1nc(N(C)C)c2c(C)scc2n1,n,n
C[C@H](c1ccccc1)N1C[C@@H](COCc2ccccc2)Oc2cc(N3CC[C@@H](N(C)C)C3)ccc2S1(=O)=O,100,n
COC(=O)COc1ccc2c(c1)OC(=Cc1cccc(F)c1)C2=O,n,n
O=C(NC(=S)N1CCN(C(=S)NC(=O)c2ccccc2)CC1)c1ccccc1,x,n
CC(C)C1C(=O)N(Cc2cn(Cc3ccco3)nn2)CCS(=O)(=O)N1Cc1ccc(-c2ccc(F)cc2)cc1 (configuration not stated),69.4,n
Cc1ccc(S(=O)(=O)CCC(=O)Nc2ncc(Br)s2)cc1,69,n
COc1ccccc1C(=O)N1CC2CC1CC2NS(C)(=O)=O (configuration not stated),n,n
O=C(NC1CCCCC1)c1ccc2c3c(onc13)-c1ccccc1C2=O,n,n
CC(C)(C)[C@H]1CCC(=O)N2CCC[C@]2(c2ccccc2)C1,n,n
CCc1ccc(S(=O)(=O)Nc2ccc(O)cc2)cc1,n,n
c1cc(CN2CCCC(c3n[nH]c(C4CC4)n3)C2)ccn1 (configuration not stated),n,n
SMILES,mHTT-CaM PPI inh,Pf apPOL block
CCC(=O)N1CCc2c(c(COCc3ccc(Cl)cc3)nn2C)C1,52,n
Cc1ccsc1/C=C1\SC(c2ccccc2)=NC1=O,n,n
COc1ccc(N(CC(=O)NCc2ccccn2)S(=O)(=O)c2ccccc2)cc1Cl,n,n
COc1cc(C(C[N+](=O)[O-])c2c(-c3ccccc3)[nH]c3ccccc23)cc(OC)c1OC (configuration not stated),58,n
COc1ccc(-c2nc3ccccc3c(=O)n2Cc2c(F)cccc2F)cc1OC,n,n
CCOc1ccc(S(=O)(=O)N2CCC(c3nc4ccncc4n3CCOC)C2)cc1 (configuration not stated),n,n
Cc1cc(C)cc(C(=O)N2CCCC(C(=O)NCc3ccccc3Cl)C2)c1 (configuration not stated),n,n
CC(=O)N1CCC2(CC1)Nc1cccnc1NC2=NCc1ccccc1,n,n
O=c1[nH]c2ccc(Cl)cc2c(-c2ccccc2)c1N1CCN(Cc2ccc3c(c2)OCO3)CC1,100.0,n
COc1cc(=O)oc2cc(O)ccc12,n,x
CCS(=O)(=O)c1ccc(-c2nnc(NC(=O)C3CCCN(S(C)(=O)=O)C3)o2)cc1 (configuration not stated),n,n
Cc1ccc([N+](=O)[O-])cc1NC(=O)c1cc(S(N)(=O)=O)c(Cl)cc1Cl,n,n
O=c1[nH]c2ccc(Cl)cc2c(-c2ccccc2)c1N1CCOCC1,x,n
C[C@@]12CCC=C[C@H]1[C@H](c1ccc3ccccc3c1Br)N(Cc1ccccc1)C2=O,94.2,n
c1ccc(CN2CCCC(c3n[nH]c(C4CC4)n3)C2)nc1 (configuration not stated),95,n
CCC(=O)N(C)CC(=O)N1N=C(c2ccc(C)c(C)c2)CC1c1ccc(C)cc1 (configuration not stated),n,n
Brc1ccccc1-c1nnc2n1N=C(c1ccccc1)CS2,n,n
CCCCSCCCNC(=O)CN1C(=O)/C(=C/c2ccccc2C)Sc2ccccc21,n,n
COc1ccccc1C(=O)NC1CCc2[nH]c3c(C)cc(Cl)cc3c2C1 (configuration not stated),91.9,n
Cc1cc2c(cc1C)N[C@]1(C[C@H]3CCCC(=O)N4CC[C@@H](C1)[C@@H]34)C(=NC(C)(C)CC(C)(C)C)N2,100,n
Cc1ccc(S(=O)(=O)N2CCSC2c2ccccc2Cl)cc1 (configuration not stated),n,n
O=C1C(=Cc2ccc3c(c2)OCO3)Oc2c1ccc1c2CN(Cc2cccnc2)CO1,n,n
COC(=O)c1ccc2occ(-c3oc4ccc(C(=O)OC)cc4c3O)c2c1,100,n
CCOc1ccc(NC(=O)c2c(NC(=O)CCC(=O)O)sc3c2CCC3)cc1,n,n
CCCCN1C(=O)CN(C2CCCCC2)C(=O)C1c1ccc(OC(C)C)c(OC)c1 (configuration not stated),n,n
SMILES,mHTT-CaM PPI inh,Pf apPOL block
CC(C)CCNC(=O)C1(C)CCC(=O)N1Cc1ccc(F)cc1 (configuration not stated),n,n
C#CCSc1ccccc1C(=O)O,n,n
Cc1c(Cl)c([N+](=O)[O-])nn1CCCC(=O)N1CCN(c2ccccc2)CC1,n,n
NNC(=O)CNC(=O)c1ccccc1,n,62
O=C(Nc1cccc(-c2ccc(N3CCCCC3)nn2)c1)c1ccccc1[N+](=O)[O-],n,n
CCCCN1CC(N2CCCC2)CS1(=O)=O (configuration not stated),n,n
CCC(=O)NCCc1csc(C2CCN(C(=O)c3ccc(F)c(F)c3)CC2)n1,n,n
O=C1C(Nc2ccc(Cl)cc2)=C(n2nnc3ccccc32)C(=O)c2ccccc21,n,n
